Measured values as given in PubChem BioAssay (NCATS).
Results filed as inconclusive are left out. Where a call stands in place of a potency, no number is given. A number with no mark means an inactive call. The source made the active and inactive calls. The call rests on the fitted dose curve; in most records, active means well fitted inhibition curve with a large enough effect; inconclusive means small, poorly fitted or top-dose-only effect; inactive means flat fitted curve, though single readings scatter.

tested on: Zika virus NS2B-NS3 protease; test: Primary screen GU AMC qHTS for Zika virus inhibitors (AID 1347154); details: Zika NS2B-NS3 unlinked protease, AMC fluorogenic substrate; series mostly up to 54.1 µM; further: nearly all actives have a fitted effect of over 70% in size
Description: Avindra Nath, Ph.D., National Institute of Neurological Disorders and Stroke (NINDS), Bethesda, MD
Radhakrishnan Padmanabhan, Ph.D., Georgetown University (GU), Washington D.C.
Zika Virus causes congenital defects, including microcephaly and is associated with Guillain-Barre syndrome, eningoencephalitis and myelitis in infected adult. […] Using a target-based approach, we hope to establish a screening paradigm to uncover novel, cell-active NS2B-NS3 protease (Zika Virus) specific inhibitors from NCATS' collection of small molecules using qHTS.
Early Translation Branch (ETB)
National Center for Advancing Translational Sciences (NCATS), Rockville, MD
National Institute of Health (NIH), Bethesda, Maryland
Padmanabhan lab provided the NS2B hydrophilic domain and NS3 protease domain in a noncovalent complex used for the unlinked assay. Control compound aprotinin is obtained from Thermo Scientific (#78432; Waltham, Massachusetts). NS2B-NS3 AMC substrate (Bz-Nle-Lys-Arg-Arg-AMC; Nle-KRR-AMC) purchased from Bachem (#I-1995; Torrance, CA). Ac-VKTGKR-AMC purchased from Genscript or Bachem, Ac-FAAGKR-AMC purchased from Genscript, Ac-GLVKRR-AMC purchased from Genscript, Ac-LKKR-AMC purchased from Genscript.
GU AMC unlinked NS2B-NS3 protease qHTS protocol
Briefly, 3 microL of Zika virus unlinked NS2B-NS3 protease (25 nM for linked final concentration), in assay buffer (10 mM Tris-HCl pH 8.0 with 0.01% Tween 20) was dispensed into a 1,536-well solid-bottom black plate (Greiner Bio One, Monroe, NC). […] Plates were then read immediately on a ViewLux High-throughput CCD imager (PerkinElmer, Waltham, MA) equipped with standard UV fluorescence optics (340(30) nm excitation, 450(20) nm emission) then incubated (room temperature, protected from light) for 15 minutes (~20% conversion). The change in fluorescence intensity over the 15-minute reaction period was normalized against no-inhibitor and no-enzyme controls and the resulting percent inhibition data were fitted to a 4-parameter Hill equation. Aprotinin was used as the intraplate control.
Potency means the concentration at half of the fitted maximal effect.

SMILES | activity change, negative = inhibition | Potency
NCCNCCNCCNCCN | -0.671% [at 6.83 µM] | –
Oc1cn2c(n1)Nc1ccc(Cl)c(Cl)c1C2 | – | inactive
CC(COc1ccccc1)NC(C)C(O)c1ccc(O)cc1 (stereo not given) | – | inactive
COc1cc(C)c(Cc2cnc(N)nc2N)cc1OC | – | inactive
CC1(C)Oc2ccc(C#N)cc2[C@@H](N2CCCC2=O)[C@@H]1O | – | inactive
O=C1c2c(O)cccc2Cc2cccc(O)c21 | – | inactive
CCN(CC)CCOC(=O)C1(C2CCCCC2)CCCCC1 | – | inactive
CC(O)COc1ccccc1 (stereo not given) | – | inactive
Cn1c(=O)c2c(ncn2CC2OCCO2)n(C)c1=O | – | inactive
Cc1cccc(Nc2cc(Cl)nc(SCC(=O)O)n2)c1C | – | inactive
CCCCN1CCCC[C@H]1C(=O)Nc1c(C)cccc1C | – | inactive
CCN(CC)CCNC(=O)c1c(C)[nH]c(/C=C2\C(=O)Nc3ccc(F)cc32)c1C | – | inactive
CCOC(=O)c1ccc(O)cc1 | – | inactive
CN(C)CC[C@@H](c1ccc(Cl)cc1)c1ccccn1 | – | inactive
CC1(C)CO[C@@H](CC(=O)O)CN1 | – | inactive
C[C@@H]1CC[C@@]2(OC1)O[C@H]1C[C@H]3[C@@H]4CC[C@H]5C[C@@H](O)CC[C@]5(C)[C@H]4CC(=O)[C@]3(C)[C@H]1[C@@H]2C | -4.75% [at 4.99 µM] | –
COc1ccc2cc1Oc1ccc(cc1)C[C@H]1c3c(cc4c(c3Oc3cc5c(cc3OC)CCN(C)[C@@H]5C2)OCO4)CCN1C | – | inactive
Cc1ncc([N+](=O)[O-])n1CC(O)CCl (stereo not given) | – | inactive
c1ccc2c(CC3=NCCN3)cccc2c1 | – | inactive
[Cl][In]([Cl])[Cl] | – | 11.2 µM (active)

SMILES | activity change, negative = inhibition | Potency
O=c1cc[nH]c(=S)[nH]1 | – | inactive
CC(C)NC[C@H](O)c1ccc(O)c(O)c1 | – | inactive
Cc1ccc(C(C)C)cc2c(C)ccc1-2 | – | inactive
NC(=O)NC(=O)Cc1ccccc1 | – | inactive
CCCCN(CCCC)CC(O)c1cc(Cl)cc2c1-c1ccc(Cl)cc1/C2=C/c1ccc(Cl)cc1 (stereo not given) | – | inactive
Nc1ccc(S(=O)(=O)Nc2nccs2)cc1 | – | inactive
COC(=O)[C@H]1[C@H]2C[C@@H]3c4[nH]c5cc(OC)ccc5c4CCN3C[C@H]2C[C@@H](OC(=O)COc2ccc(OC)cc2)[C@@H]1OC | – | inactive
N[C@@H](CSCCCO)C(=O)O | – | inactive
CCCn1cnc2c1c(=O)n(CCCCC(C)=O)c(=O)n2C | – | inactive
CCn1cc(C(=O)O)c(=O)c2cnc(N3CCNCC3)nc21 | – | inactive
O=C1NS(=O)(=O)c2ccccc21 | – | inactive
NCC(=O)CCC(=O)O | – | inactive
O=S(=O)(O)c1cc(I)c(O)c2ncccc12 | – | inactive
C[C@H](NC(CCc1ccccc1)C(=O)O)C(=O)N1CCC[C@H]1C(=O)O (stereo not given in full) | – | inactive
CN1[C@@H]2CC(OC(=O)[C@H](CO)c3ccccc3)C[C@H]1[C@@H]1O[C@@H]12 (stereo not given in full) | – | inactive
CCCCCCCCCCCCCCCC(=O)NCCO | – | inactive
CN1CCOC(c2ccccc2)c2ccccc2C1 (stereo not given) | – | inactive
CN(C)CCCN1c2ccccc2Sc2ccc(Cl)cc21 | – | inactive
c1ccc(CN(CC2=NCCN2)c2ccccc2)cc1 | – | inactive
CCN(CC)CCNC(C(=O)OCCC(C)C)c1ccccc1 (stereo not given) | – | inactive
